High-throughput results deposited in PubChem BioAssay by National Center for Advancing Translational Sciences (NCATS).
Pf growth 96h: P. falciparum growth inhibition at 96 hour, primary screen for plastid delayed-death inhibitors | P. falciparum luciferase reporter growth, 96 h | Potency, µM (series often up to 28.7 µM), hits mostly inhibitors | hit rate 6.9% among 320,000 | AID 504834
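Delayed-death screen, second-generation endpoint: infected erythrocytes, 2% hematocrit, 0.05% parasitemia final; 96 hours at 37 C, 5% CO2; luciferase detection reagent; luminescence decrease equals reduced growth.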
NS1 inh: blocks influenza NS1 protein function. Potency, µM (doses to about 46.1 µM). hit rate 0.4% among 270,000. AID 2326; calls by dose curve; also: actives are rising curves; nearly all actives have a fitted effect of over 50% in size
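Compounds were scored for reversing the slow growth caused by influenza A NS1 in S. cerevisiae, measured by optical density at 600 nm. Assay medium contained 2% galactose at pH 6.0; NS1-free yeast of the same strain were the positive control.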
Pf growth 48h: P. falciparum growth inhibition at 48 hours (one generation); hit rate 5.9% among 310,000; P. falciparum luciferase growth in erythrocytes, 48 h; Potency, µM (titrated, usually from 28.7 µM), usual class: inhibitors
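Parasite viability was followed by luminescence of a genomically integrated firefly luciferase. Cultures held 0.1% parasitemia at 2% hematocrit (final), incubated under 5% CO2 at 37 C.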
CHX counter: affects cycloheximide protein synthesis inhibition readout, counter-screen; hit rate 12% among 300,000; cell reporter, cycloheximide protein synthesis inhibition counterscreen; max response, %; in the data active = max response mostly above about 13%, no sharp cut-off; inactive = mostly below about 14%; also: read at 38.3 µM for the half of the compounds with a filed dose
Sm TGR inh: blocks Schistosoma mansoni thioredoxin glutathione reductase. Q962Y6. purified TGR, DTNB reduction, TNB absorbance 405 nm. Potency, µM (series often up to 114 µM), actives largely listed as inhibitors. hit rate 3% among 360,000; also: nearly all actives have a fitted effect of over 60% in size
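TGR 20 nM + NADPH 100 uM (dispensed conc.), cpd preinc 15 min RT; start with NADPH (500 uM addition) then DTNB (15 mM addition). Kinetic TNB absorbance, 405 nm filter. Four-parameter Hill fit across titration.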
Shiga toxin inh: Shiga toxin inhibition; Vero cells, Shiga toxin protein synthesis inhibition reporter; inhibition, % at 38.7 µM; hit rate 9.2% among 290,000; AID 2315; in the data active = inhibition mostly above about 28%, no sharp cut-off; inactive = mostly below about 43%
Hits are given with their value; - = inactive; ? = inconclusive; . = not tested or not shown; + = active, no number; [ ] = remark or other dose. An excerpt weighted towards active compounds, which were near 21% of everything screened. Unless noted, calls follow the shape of the dose curve; as a rule, active = well fitted curve in the direction sought with a large enough effect; inconclusive = small, poorly fitted or top-dose-only effect, or another doubt; inactive = no such curve, though single readings can be large; an effect the other way counts as inactive or inconclusive.

SMILES	Pf growth 96h	NS1 inh	Pf growth 48h	CHX counter	Sm TGR inh	Shiga toxin inh
Cc1cc(Nc2ccc(Cl)cc2)n2ncnc2n1	-	-	?	-	-	-
CCN1CCN(Cc2ccc(OCc3ccccc3)cc2)CC1	?	-	-	50.1	-	+
C=CCC1CCCC(=O)N2CC[C@H](O)C12 (stereo partly specified)	-	-	-	-	-	-
O=C(NC1CCCCCCC1)c1ccccc1-c1ccccc1	-	-	?	-	-	-
O=C(NCc1cccnc1)C(=O)NCC(c1cccnc1)N1CCN(c2ccccc2F)CC1 (stereo unspecified)	.	.	.	.	-	.
Fc1ccc(NC(=S)Nc2cccc3ccccc23)cc1F	-	-	?	46	-	45
Cc1cc(Nc2nc3ccccc3nc2Cl)n(-c2ccc([N+](=O)[O-])cc2)n1	1.04µM	-	.	-	-	-
CSc1ccccc1OCc1cc(C(=O)N(C)C(C)c2ccccn2)no1 (stereo unspecified)	?	-	-	-	-	-
CCCNC(=O)Cn1nc(C)c2c(C)n(-c3ccccc3)nc2c1=O	.	.	.	.	-	.
CCOc1ccc2nc(N3CCC(C(=O)NC4CCCCC4)CC3)sc2c1	-	-	-	-	-	-
Cc1cc(N2CCOCC2)nc2cc(O)ccc12	-	-	-	36.9	-	54.3
COc1ccc(C)cc1NC(=O)CN(Cc1nnc(-c2ccc(Cl)cc2)o1)C1CCCC1	?	-	10µM	13	-	-
CCOc1ccccc1NC(=O)c1cc(-c2cc(OC)c(OC)c(OC)c2)nc2ccccc12	?	?	?	-	-	-
c1ccc(Cc2ccc(OCCN3CCOCC3)cc2)cc1	-	-	-	21	-	55
CCc1ccccc1NC(=O)C1C2C=CC(O2)C1C(=O)O (stereo unspecified)	?	-	-	-	17.8µM	-
O=C(NC1CCCCCC1)c1ccc(CS(=O)Cc2cccc(Cl)c2)o1 (stereo unspecified)	?	-	-	-	56.2µM	-
O=C(NCc1ccc2c(c1)OCO2)c1ccco1	-	.	-	-	-	-
Cc1ccc2[nH]c(CNC(=O)c3ccccc3F)cc2c1	?	?	-	28.6	-	-
O=C(CCN1C(=O)C2C3C=CC(C3)C2C1=O)NCCN1CCCc2ccccc21 (stereo unspecified)	?	-	?	-	?	-
Cc1cccnc1NC(=O)c1ccc2nc(N)sc2c1	-	-	.	28	-	73
COc1ccc2c(c1)c(CC(=O)Nc1ccccc1OC)c(C)n2C(=O)c1ccc(Cl)cc1	5.2µM	-	-	-	-	-
CC(C)(C)C(=O)Nc1ccc(-c2nc3ccc(NC(=O)C(C)(C)C)cc3[nH]2)cc1	.	.	.	.	-	.
Cc1ccc(C(=O)CN(CCCC(N)=O)C(=O)c2ccncc2)cc1	-	.	-	.	-	.
Cc1c(Cl)cccc1NC(=S)N=Nc1c(O)n(CN2CCOCC2)c2ccccc12	-	-	3.7µM	-	-	-
COc1ccc(C[C@H]2c3cc(O)c(OC)cc3CC[N+]2(C)[O-])cc1O (stereo partly specified)	?	-	?	-	17.8µM	-
SMILES	Pf growth 96h	NS1 inh	Pf growth 48h	CHX counter	Sm TGR inh	Shiga toxin inh
Cc1nnc(NC(=O)CSc2nc3ccccc3[nH]2)s1	-[1.15 µM]	.	-	16	-	-
O=C(COc1ccccc1Cl)NCc1ccco1	.	-	-	22.5	-	-
O=C(Cc1csc(-c2ccc(F)cc2)n1)Nc1cccc(S(=O)(=O)NC2=NCCC2)c1	6.6µM	.	-	.	-	.
COc1ccc(C)cc1Nc1n[n+](-c2ccccc2)c(-c2ccc(SC)cc2)s1	?	-	?	41.8	-	51.5
Cc1ccsc1CN(C(=O)c1ccccc1)C1CCS(=O)(=O)C1 (stereo unspecified)	-	-	-	-	-	-
COC(=O)c1ccccc1NC(=O)CSc1nc(=O)cc(N)n1-c1ccccc1	.	.	.	.	-	.
Cc1ccc(NC(=O)/C(C#N)=C/c2cn(CC(=O)NCc3ccco3)c3ccccc23)cc1C	-	-	-	-	-	-
Cc1ccccc1NC(=S)N(Cc1cccnc1)Cc1ccco1	1.9µM	-	?	-	-	-
Clc1cccc(/C=N/Nc2nnc(Cl)c3ccccc23)c1	?	-	?	-	-	62
